# hcDAF-12 act = H. contortus DAF-12 activation, primary screen; activation, % at 6.8 µM; HEK293 hcDAF-12 lit1-tk-luc reporter, luminescence; 0% DMSO, 100% Δ7-dafachronic acid; 1.4% of 370,000 active;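 active means activation above the mean of all tested compounds plus 3 SD, cut at about 5.5% in these data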
# DAX1 inh-1 = inhibitors of human orphan nuclear receptor DAX1 (NR0B1) | HEK293 Gal4-DAX1 luciferase reporter, luminescence | inhibition, % at 6.75 µM | 0.99% of 340,000 active | AID 504766;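 active means inhibition above the mean over all tested compounds plus 3 SD, cut at about 4.2% in these data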;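 further: inhibition shows as a rise in luminescence from relieved DAX1 repression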
# Target sequence (P51843 207-470 limits assumed): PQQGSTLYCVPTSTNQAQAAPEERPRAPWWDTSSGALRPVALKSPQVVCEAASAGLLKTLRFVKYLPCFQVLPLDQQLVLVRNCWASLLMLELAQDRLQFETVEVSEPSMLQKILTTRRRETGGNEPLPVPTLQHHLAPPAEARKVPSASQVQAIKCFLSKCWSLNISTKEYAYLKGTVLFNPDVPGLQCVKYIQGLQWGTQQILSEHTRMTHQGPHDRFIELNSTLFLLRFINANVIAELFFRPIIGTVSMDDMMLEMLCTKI
# hgDAF12 agonist = agonists of H. glycines DAF-12 nuclear receptor; HEK293 GAL4-hgDAF12 UAS-luciferase reporter, agonist luminescence; normalized to butyrate control; activation, % at 6.8 µM; 1.8% of 370,000 active;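 active means activation above a cutoff set at the mean of all screened compounds plus 3 SD, cut at about 10% in these data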
# FXN GAA850 act = increases GAA850 frataxin promoter reporter activity; HEK293 lucGAA850 FXN promoter luciferase reporter, 24 h; percent of 10 µM SAHA response; activation, % at 6 µM; 0.56% of 360,000 active;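 active means activation above the average of all compounds screened plus 3 SD, cutoff fixed separately per campaign, cut at about 7.5% in these data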
# DAX1 inh-2 = blocks DAX1 repression of SF-1 activated StAR promoter | 1.1% of 370,000 active | AID 652010 | HEK293T StAR-luciferase reporter, SF-1/DAX-1 repression relief | inhibition, % at 6.8 µM;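 active means inhibition above the mean over all tested compounds plus 3 SD, cut at about 3.6% in these data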;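 further: higher inhibition means more luminescence from relief of DAX-1 repression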
# ssDAF12 agonist = S. stercoralis DAF-12 activation, primary screen; AID 652126; HEK293 ssDAF-12/GRIP1 lit1-tk-luc reporter, luminescence; % of 3 µM dafachronic acid response; activation, % at 6.8 µM; 1% of 370,000 active;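 active means activation above the mean over all tested compounds plus 3 SD, cut at about 0.9% in these data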
# Numbers stand for hits; - = inactive; . = no result shown. This is a sample that favours compounds with a hit; in the whole collection about 4.5% have one here.
SMILES,hcDAF-12 act,DAX1 inh-1,hgDAF12 agonist,FXN GAA850 act,DAX1 inh-2,ssDAF12 agonist
COc1ccc(-c2nc3ccccn3c2CN2CCN(c3ccccc3F)CC2)cc1,-,4.4,-,-,-,-
Oc1ccccc1-c1nnc(SCCN2CCOCC2)n1Cc1ccccc1,6.9,-,-,-,-,1.1
C/C(CCc1ccc2c(c1)OCO2)=N\NC(=O)c1ccc(C)cc1C,-,-,13,-,-,-
COc1ccc(C2CC(c3ccccc3)=NN2c2ccc(N)cc2)cc1 (stereo unspecified),-,-,11,-,-,-
c1csc(-c2ccc3ccccc3n2)c1,-,-,-,-,-,-
CCOC(=O)CC[C@H]1CC[C@]2(CCCN(C(=O)C(C)(C)C)C2)O1,-,.,-,.,-,-
O=C(Nc1ncc(Cc2cccc(Cl)c2Cl)s1)C1CCCO1 (stereo unspecified),-,-,-,-,-,-
Cc1cccc(NN=C2c3ccccc3-c3ccccc32)c1,-,-,-,-,-,-
Cc1ccccc1C(=O)NCCCNC(=O)c1ccco1,-,-,-,-,-,-
C=CCN(CC#Cc1ccc(C(F)(F)F)cc1)CC=C,-,.,-,.,-,-
O=C(OCc1nnc(-c2ccccc2)o1)C12CC3CC(CC(Br)(C3)C1)C2,-,4.8,-,-,-,-
N#CCC[C@@H]1CC[C@]2(CCCN(C(=O)c3ccc4ccccc4n3)C2)O1,-,.,-,.,-,-
CCOC(=O)[C@]12CCCC3=C1N(CCC3)C(=O)[C@@H](CC(=O)NCc1ccc(OC)c(OC)c1)C2,-,.,-,.,-,-
CCN(CC)c1ccc(/C=N/NC(=O)c2c[nH]c3ccccc23)cc1,5.9,-,-,-,-,-
O=C(Cn1nnc2ccccc21)c1ccc(Br)cc1,-,-,-,-,-,-
Fc1ccc(NC(=S)Nc2cccc3ccccc23)cc1,5.7,-,-,-,-,-
O=C(O)CC(NNC(=O)c1ccccc1)C(=O)Nc1ccc([N+](=O)[O-])cc1 (stereo unspecified),-,8.4,-,-,-,-
O=C(CCC1CCCCC1)Nc1ccccc1O,-,-,-,-,-,-
Cc1ccc2nc(N3CCN(C(=O)c4ccc(F)cc4)CC3)c(C#N)cc2c1,-,-,-,-,-,-
CSc1nc(O)c(C(c2ccc(O)cc2)c2c(O)nc(SC)[nH]c2=O)c(=O)[nH]1,-,-,-,-,-,-
CCOC(=O)C1CCN(c2cc(=O)n(C3CCCCC3)c(=O)[nH]2)CC1,-,-,-,-,-,-
COc1ccc(-n2c(SCC(=O)NN=Cc3c(O)ccc4ccccc34)nnc2-c2ccc(C(C)(C)C)cc2)cc1,-,.,-,.,-,-
CCOc1cc(/C=N/NC(=O)c2cccs2)cc([N+](=O)[O-])c1O,-,-,12,-,-,-
CCOC(=O)[C@H]1[C@H]2COc3ccc(OC)cc3[C@@H]2N2C(=O)CN(Cc3ccco3)C(=O)[C@@]12C,-,-,-,-,-,-
CC1=C(C(=O)N(C)C)CC(CC(=O)NC2CCCC2)C(=O)N1CCC1=CCCCC1 (stereo unspecified),-,-,12,-,-,-
SMILES,hcDAF-12 act,DAX1 inh-1,hgDAF12 agonist,FXN GAA850 act,DAX1 inh-2,ssDAF12 agonist
Cc1ccc(OCCOc2c(Cl)cc(Cl)cc2Cl)c([N+](=O)[O-])n1,-,.,-,.,.,-
CSCCC(NS(=O)(=O)c1ccc2c(c1)oc(=O)n2C)C(=O)NC1CCN(Cc2ccccc2)CC1 (stereo unspecified),6.4,-,-,-,-,-
Cc1csc(NS(=O)(=O)c2cccc([N+](=O)[O-])c2)n1,-,6.1,-,-,-,-
COc1cccc(-c2ccc(C#N)c(SCC(=O)NCCc3ccccc3)n2)c1,-,-,-,-,-,1.0
C[C@]12CC[C@H](O)CC1=C[C@H](O)C1C2CC[C@@]2(C)C1CC[C@@]2(O)C#Cc1ccc(CN)cc1 (stereo partly specified),-,-,-,-,-,-
CN(CC(=O)N(C)CC(=O)Nc1c(Cl)cccc1Cl)Cc1ccc(Br)s1,-,-,-,-,-,-
COc1cccc(NC(=O)Nc2ccc(C)c(Cl)c2)c1,-,-,13,-,-,-
N/C(=N\OC(=O)COc1ccc(Br)cc1Cl)c1cccnc1,-,-,11.6,-,-,-
COc1ccc(S(=O)(=O)Cc2ccc(C(=O)NCCCN3CCc4ccccc4C3)o2)cc1,5.8,-,-,-,-,3.5
Cc1c(C(=O)NC(C)c2ccccn2)oc2c(Cl)cccc12 (stereo unspecified),-,-,-,-,-,-
O=C1CC(NS(=O)(=O)c2cccnc2)CN1c1ccc(F)cc1 (stereo unspecified),-,-,-,-,3.9,-
O=C(CSc1ccccc1)NC1CCCCN(Cc2ccc(Cl)cc2)C1=O (stereo unspecified),-,.,-,.,-,-
C/C(=C\c1ccc(Cl)cc1)C(=O)c1c(C)cc(C)[nH]c1=O,-,4.5,-,-,-,-
CCc1cc2c(=O)c(-c3cscn3)coc2cc1O,5.7,-,10.9,-,-,1.0
CC1(c2nnnn2C2CCCCC2)CSCC(=O)N1CCc1ccc(O)cc1 (stereo unspecified),-,.,-,.,-,-
COc1ccccc1Oc1ccc(N/C=C/C(=O)C(C)(C)C)cc1,-,-,-,-,-,-
Cc1c(C)n(CC(O)CN2C(=O)c3ccccc3S2(=O)=O)c2ccccc12 (stereo unspecified),-,-,-,-,-,-
CC(=O)N1CCc2cc(S(=O)(=O)N3CCOCC3)ccc21,-,4.6,-,-,-,-
O=C(CSc1nnc(SCc2cccc3ccccc23)s1)Nc1ccc(S(=O)(=O)Nc2nccs2)cc1,-,.,-,.,-,-
Oc1ccc2ccccc2c1CNc1ccccc1,-,-,-,-,-,1.7
COC(=O)[C@H](Cc1ccccc1)N[C@H](c1ccc(OC)cc1)[C@@H](O)Cc1ccccc1,-,.,-,.,-,-
COc1ccc(/C=C2\Oc3cc(OCC(=O)N4CCC[C@H]4C(=O)O)ccc3C2=O)c(OC)c1,.,6.7,.,-,.,.
CCN(C(=O)CSc1nnnn1-c1ccc(Cl)cc1)C1CCS(=O)(=O)C1 (stereo unspecified),-,-,-,-,4.0,-
CCOC(=O)[C@]12CCC=C1N(CCC1=CCCCC1)C(=O)[C@H](CC(=O)N1CCSCC1)C2,-,.,-,.,4.1,-
CC(c1ccco1)N(C(=O)C12CC3(C)CC(C)(CC(C)(C3)C1)C2)c1ccccn1 (stereo unspecified),-,5.4,-,-,-,-
COc1cccc(NC(=S)Nc2cccc3ccccc23)c1,-,-,-,-,-,-
CCc1ccc(N(CC(=O)N2CCOCC2)S(C)(=O)=O)cc1,-,6.7,-,-,-,-
C=C(C)CNC(=O)CCc1nnc(Cc2cccc(C(F)(F)F)c2)o1,-,-,-,-,-,1.0
CCC(=O)N[C@@H]1C[C@@H]2O[C@@H](CO)CC[C@@H]2O[C@@H]1CCc1ccc(-c2cccc(OC)c2)cc1,-,.,-,.,-,-
CC(C)(C)c1ccc(C(=O)/C(C#N)=C/c2cccs2)cc1,-,4.6,-,-,-,-

# Screening results deposited in PubChem by The Scripps Research Institute Molecular Screening Center.
